# Values joined by “and” are separate entries in the source; they are usually repeats but may differ in a detail not shown here. Equal entries are not always repeated. Results filed as inconclusive are left out. Some structures have more than one record in an assay (separate samples or runs), and their calls can disagree. Active and inactive are the calls of the source. How the source made its calls, unless noted: active means hit-call score of the fitted dose curve at least 0.9, where 1 is the maximum; inconclusive means response in the unintended direction; inactive means score below 0.9.
# Assays:
# [1] = ATG_XTT_Cytotoxicity: Cytotoxicity Assessment in the Attagene TRANS-FACTORIAL HepG2 Assay (AID 2283584);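 on AC50: XTT signal for cell number as viability in transfected HepG2 cells; cells exposed to compound for 24 h before reading; active means loss of viability signal versus DMSO baseline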
# How it was run: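 Transfect HepG2 with GAL4-UAS reporter units, dose compound, incubate 24 h, then measure viable cell number by XTT. Fit concentration response against DMSO baseline.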
# [2] = CEETOX_H295R_TESTO: CeeTox H295R High-throughput Steroidogenesis Assay for Testosterone (TESTO) (AID 2283457; active means hit-call score of the fitted dose curve at least 0.9, where 1 is the maximum; inactive means score below 0.9;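 on AC50: cells exposed to chemicals for 48 h before medium collection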); settings: actives raise or lower the signal
# How it was run: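 Testosterone synthesis is assessed in human adrenocortical H295R cells after 48 h of chemical exposure, using HPLC-MS/MS of extracted medium. Activity is fitted in both directions against DMSO control.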
# [3] = test system: Thyroperoxidase (TPO), gene 54314; experiment: CCTE_Simmons_AUR_rTPO: CCTE's Amplex UltraRed Assay for Thyroperoxidase (TPO) Inhibition, Simmons Lab (AID 2283662);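 further: potency for loss of signal meaning inhibition of peroxidase activity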
# How it was run: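 Rat thyroid microsomes (5 ug protein) with 25 uM Amplex UltraRed and 300 uM H2O2 in 200 mM phosphate buffer, 30 min at 37C in dark; fluorescence 544/590 nm. Eight concentrations, 5 nM–87.5 uM final, 0.5% DMSO, triplicate biological replicates.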
# [4] = CCTE_Simmons_CellTiterGLO_HEK293T: Viability Assessment in CCTE's Assays for Thyroperoxidase (TPO) Inhibition, Simmons Lab (AID 2283665);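 further: cells exposed to compound for 24 h before readout; actives reduce ATP signal below DMSO vehicle meaning cytotoxicity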
# How it was run: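 HEK293T cells in DMEM with 1% FBS, dosed 24 h at 37C with 8 concentrations, 5 nM–87.5 uM final, 0.5% DMSO. ATP measured by CellTiter Glo luminescence; loss of signal vs DMSO, three biological replicates.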
# [5] = biological target: Luciferin 4-monooxygenase (Photinus pyralis) (UniProt P08659); experiment: CCTE_Simmons_QuantiLum_inhib_2: CCTE's Firefly Luciferase Inhibition Assay, Simmons Lab (AID 2283767);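 on AC50: potency for inhibitors that lower luciferase luminescence relative to DMSO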
# Chain of Luciferin 4-monooxygenase (Photinus pyralis) (P08659 whole entry, looked up): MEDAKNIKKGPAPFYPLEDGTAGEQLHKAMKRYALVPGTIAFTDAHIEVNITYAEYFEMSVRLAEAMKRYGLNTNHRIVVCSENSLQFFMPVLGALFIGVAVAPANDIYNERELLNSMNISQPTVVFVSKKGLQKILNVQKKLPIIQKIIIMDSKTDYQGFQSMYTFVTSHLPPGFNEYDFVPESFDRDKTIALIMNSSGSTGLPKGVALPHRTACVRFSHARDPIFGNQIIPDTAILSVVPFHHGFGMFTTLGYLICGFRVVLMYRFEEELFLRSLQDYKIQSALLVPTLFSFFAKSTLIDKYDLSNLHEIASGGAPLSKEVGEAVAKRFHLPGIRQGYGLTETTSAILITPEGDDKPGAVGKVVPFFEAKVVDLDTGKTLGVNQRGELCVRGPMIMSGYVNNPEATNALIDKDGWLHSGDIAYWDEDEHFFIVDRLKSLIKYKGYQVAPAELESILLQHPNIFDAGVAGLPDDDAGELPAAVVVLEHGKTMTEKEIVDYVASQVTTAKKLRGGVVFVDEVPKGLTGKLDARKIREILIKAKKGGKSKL
# How it was run: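 Cell-free recombinant firefly luciferase (5 ng/well) in 200mM potassium phosphate with 1 mg/ml BSA, 30 min at 37C with 8 concentrations from 5 nM to 87.5 uM [final], 0.5% DMSO. Luminescence read after D-luciferin (150uM)/dATP (147uM) reagent injection, pH 7.8; triplicates.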
# [6] = TOX21_p53_BLA_p2_viability: Viability Assessment in the Tox21 HCT-116 p53 Agonism Beta-lactamase Assay, Phase 2 (AID 2283591);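 further: actives lower the ATP signal meaning cytotoxicity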
# How it was run: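 HCT-116 p53-bla cells (4000/well) rested 5 h at 37C, then received compounds in DMSO (217-fold dilution) for 16 h at 37C, 5% CO2. After the CCF4 read, CellTiter-Glo was added; ATP luminescence was read after 30 min at room temperature.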
# [7] = biological target: Cellular tumor antigen p53 (Homo sapiens) (UniProt P04637); experiment: TOX21_p53_BLA_p2_ratio: Tox21 HCT-116 p53 Agonism Beta-lactamase Assay, Ratio, Phase 2 (AID 2283592)
# Chain of Cellular tumor antigen p53 (Homo sapiens) (P04637 whole entry, looked up): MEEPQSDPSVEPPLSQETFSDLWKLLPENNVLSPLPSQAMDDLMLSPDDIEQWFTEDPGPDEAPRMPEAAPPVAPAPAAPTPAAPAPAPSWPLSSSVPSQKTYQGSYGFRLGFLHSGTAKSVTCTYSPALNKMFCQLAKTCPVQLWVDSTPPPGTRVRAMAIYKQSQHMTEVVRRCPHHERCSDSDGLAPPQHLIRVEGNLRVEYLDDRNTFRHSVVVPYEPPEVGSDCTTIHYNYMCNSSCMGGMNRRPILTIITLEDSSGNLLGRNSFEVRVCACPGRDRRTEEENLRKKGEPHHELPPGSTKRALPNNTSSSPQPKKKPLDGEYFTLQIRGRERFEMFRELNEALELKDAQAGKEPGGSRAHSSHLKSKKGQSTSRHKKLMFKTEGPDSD
# How it was run: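 An inducible beta-lactamase reporter in HCT116 cells signals p53 pathway activation. After 16 h chemical exposure at 37C, cells load CCF4-AM substrate for 2 h at room temperature; activity is the cleaved/uncleaved emission ratio relative to DMSO.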
# [8] = TOX21_p53_BLA_p3_viability: Viability Assessment in the Tox21 HCT-116 p53 Agonism Beta-lactamase Assay, Phase 3 (AID 2283593);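 further: cells exposed to compound for 16 h before reading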
# How it was run: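 HCT-116 cells (4000/well) rested 5 h at 37C, then got DMSO compounds by pin tool (217-fold dilution) for 16 h at 37C, 5% CO2. After the bla read, CellTiter-Glo was added and luminescence read at 30 min, room temperature.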
# [9] = biological target: Cellular tumor antigen p53 (Homo sapiens) (UniProt P04637); experiment: TOX21_p53_BLA_p3_ratio: Tox21 HCT-116 p53 Agonism Beta-lactamase Assay, Ratio, Phase 3 (AID 2283596)
# How it was run: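 HCT116 p53-bla cells (4000/well) given compound in DMSO (217-fold dilution) after 5 h, incubated 16 h at 37C. CCF4-AM substrate 2 h at room temperature; 460/530 nm emission ratio, gain fitted against DMSO.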
# [10] = TOX21_p53_BLA_p4_viability: Viability Assessment in the Tox21 HCT-116 p53 Agonism Beta-lactamase Assay, Phase 4 (AID 2283597);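 further: hits lower the luminescence signal meaning cytotoxicity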
# How it was run: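 Compound exposure of HCT116 cells lasts 16 h at 37C, 5% CO2, with DMSO stocks diluted 217-fold. Cellular ATP is then quantified by CellTiter-Glo luminescence after 30 min at room temperature.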
# [11] = biological target: Cellular tumor antigen p53 (Homo sapiens) (UniProt P04637); experiment: TOX21_p53_BLA_p5_ratio: Tox21 HCT-116 p53 Agonism Beta-lactamase Assay, Ratio, Phase 5 (AID 2283599)
# How it was run: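 HCT-116 cells carrying a p53-inducible beta-lactamase reporter were seeded at 4000 cells/well and dosed after 5 h with compound in DMSO (217-fold dilution). After 16 h at 37C, CCF4-AM substrate was added for 2 h, and the 460/530 nm emission ratio was scored as gain-of-signal versus DMSO.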
# [12] = TOX21_p53_BLA_p5_viability: Viability Assessment in the Tox21 HCT-116 p53 Agonism Beta-lactamase Assay, Phase 5 (AID 2283600)
# How it was run: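 Counter-readout for cytotoxicity: ATP-dependent luminescence from CellTiter-Glo, read in the beta-lactamase wells after 30 min at RT, following a 16 h compound exposure at 37C.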
# [13] = biological target: Cellular tumor antigen p53 (Homo sapiens) (UniProt P04637); experiment: TOX21_p53_BLA_p4_ratio: Tox21 HCT-116 p53 Agonism Beta-lactamase Assay, Ratio, Phase 4 (AID 2283601)
# How it was run: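 HCT116 cells carrying an inducible beta-lactamase reporter were plated at 4000 cells/well, rested 5 h, then exposed to compounds in DMSO (217-fold dilution) for 16 h at 37C. CCF4-AM substrate was loaded 2 h at room temperature; 460/530 nm emission ratio scored gain-of-signal versus DMSO.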
# [14] = biological target: zebrafish Estrogen Receptor (ESR1), esr1 (gene 259252) (UniProt P57717); experiment: ATG_zfER1_XSP1: Attagene TRANS-FACTORIAL Multi-Species (XSP1) HepG2 Assay for zebrafish Estrogen Receptor (ESR1) (AID 2283772)
# Chain of zebrafish Estrogen Receptor (ESR1), esr1 (gene 259252) (P57717 whole entry, looked up, the tested form may be a part): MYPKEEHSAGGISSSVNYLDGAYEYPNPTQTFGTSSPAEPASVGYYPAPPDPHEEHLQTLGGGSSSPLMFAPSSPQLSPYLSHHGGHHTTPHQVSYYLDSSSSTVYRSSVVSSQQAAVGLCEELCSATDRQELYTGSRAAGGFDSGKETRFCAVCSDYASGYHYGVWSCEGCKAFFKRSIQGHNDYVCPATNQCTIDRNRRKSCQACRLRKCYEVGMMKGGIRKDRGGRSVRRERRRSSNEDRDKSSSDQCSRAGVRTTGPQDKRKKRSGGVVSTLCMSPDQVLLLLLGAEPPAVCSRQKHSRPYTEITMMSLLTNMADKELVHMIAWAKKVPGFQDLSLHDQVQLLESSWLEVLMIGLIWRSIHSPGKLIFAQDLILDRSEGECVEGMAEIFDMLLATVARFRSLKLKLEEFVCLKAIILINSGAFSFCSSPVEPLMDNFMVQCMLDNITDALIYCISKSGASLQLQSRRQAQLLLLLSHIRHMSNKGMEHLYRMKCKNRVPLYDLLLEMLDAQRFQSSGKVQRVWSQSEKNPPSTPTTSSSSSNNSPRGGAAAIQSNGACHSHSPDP
# How it was run: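 Exogenous chimeric receptor-GAL4 activity is measured in transiently transfected human HepG2 liver cells after 24 h compound exposure. Reporter transcripts are detected by RT-PCR and fluorescent capillary electrophoresis, analysed for signal gain relative to DMSO.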
# [15] = test system: zebrafish Estrogen Receptor (ESR2B), gene 317733; experiment: ATG_zfER2b_XSP1: Attagene TRANS-FACTORIAL Multi-Species (XSP1) HepG2 Assay for zebrafish Estrogen Receptor (ESR2B) (AID 2283773)
# How it was run: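 HepG2 cells transiently transfected with multiple GAL4-UAS reporter units expressing chimeric zebrafish ER2b-Gal4; 24 h chemical exposure with 3 nM 6-alpha-fluorotestosterone present. Reporter mRNA measured by RT-PCR and capillary electrophoresis; gain of signal fitted versus DMSO.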
# [16] = test system: frog Estrogen Receptor (ESR2), gene 100174814; experiment: ATG_frER2_XSP1: Attagene TRANS-FACTORIAL Multi-Species (XSP1) HepG2 Assay for frog Estrogen Receptor (ESR2) (AID 2283774)
# How it was run: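 HepG2 cells transiently transfected with GAL4-UAS multiplexed reporter units expressing chimeric NR-Gal4 proteins; reporter mRNA measured 24 h after dosing by RT-PCR, FAM labeling, HpaI digestion and capillary electrophoresis. Gain-of-signal relative to DMSO; 3 nM 6-alpha-fluorotestosterone present.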
structure (smiles),measurement,setting,value
Nc1c(Br)cc([N+](=O)[O-])cc1Br,outcome,[1],inactive
CC1CCCCC1,outcome,[2],inactive
same,outcome,[1],inactive
CCc1cccc(C)c1N(C(=O)C(=O)O)C(C)COC (stereo unspecified),outcome,[1],inactive
CCCCCCCCCc1ccc(OCCO)cc1,outcome,[2],inactive
same,outcome,[1],inactive
same,AC50,[3],38.5 µM (active)
same,AC50,[4],79.6 µM (active)
same,outcome,[5],inactive
Cc1ccc(S(=O)(=O)C(I)I)cc1,AC50,[1],62.8 µM (active)
O=C1C=CC(=O)N1c1ccccc1,outcome,[2],inactive
same,outcome,[1],inactive
same,AC50,[6],69.7 µM (active)
same,AC50,[7],80.4 µM (active)
same,AC50,[8],87.1 µM (active)
same,AC50,[9],86.8 µM (active)
same,AC50,[10],84.5 µM (active)
same,AC50,[11],85.3 µM (active)
same,AC50,[12],74.9 µM (active)
same,AC50,[13],77.5 µM (active)
CC(=O)c1ccccc1N,outcome,[1],inactive
CN(C)C(C)(C)CO,outcome,[1],inactive
CC(C)C(=O)OCc1ccccc1,outcome,[1],inactive
c1ccc(C[P+](c2ccccc2)(c2ccccc2)c2ccccc2)cc1,outcome,[1],inactive
CCOCOCC,outcome,[2],inactive
same,outcome,[1],inactive
Cc1cccc(C)n1,outcome,[2],inactive
same,outcome,[1],inactive
CCc1ccc(C)nc1,outcome,[1],inactive
CCOCN(C(=O)CS(=O)(=O)O)c1c(C)cccc1CC,outcome,[1],inactive
CSc1ccc(O)cc1C,outcome,[2],inactive
same,outcome,[1],inactive
CC1=CCC(=O)O1,outcome,[1],inactive
COc1ccccc1C=O,outcome,[1],inactive
Oc1ccc2c(c1)CCC2,outcome,[2],inactive
same,outcome,[1],inactive
O=C1c2ccccc2C(=O)c2c(Cl)cccc21,outcome,[2],inactive
CCN(CC)c1ccc(N=Nc2ccccc2)cc1,outcome,[2],inactive
same,outcome,[1],inactive
CC(C)=CCCC(C)O (stereo unspecified),outcome,[1],inactive
CCN(CC)c1ccc(C=O)cc1,outcome,[2],inactive
same,outcome,[1],inactive
O=C(c1ccccc1)c1ccc(Cl)cc1,outcome,[2],inactive
O=C1OC(=O)c2ccc3c4c(ccc1c24)C(=O)OC3=O,outcome,[1],inactive
Cc1cnccn1,outcome,[1],inactive
Cc1cc(O)c(C(C)(C)C)cc1C(C)(C)C,outcome,[2],inactive
same,outcome,[1],inactive
same,AC50,[6],40.6 µM (active)
same,AC50,[7],70.8 µM (active)
same,AC50,[8],87 µM (active)
same,AC50,[9],87.3 µM (active)
same,AC50,[10],30.9 µM (active)
same,AC50,[11],57.2 µM (active)
same,AC50,[12],34.3 µM (active)
same,AC50,[13],44.8 µM (active)
CCn1c2ccccc2c2ccccc21,AC50,[2],50 µM (active)
same,outcome,[1],inactive
C[C@]12CC[C@H]3C(=CCc4cc(O)ccc43)[C@@H]1CCC2=O,AC50,[2],4.29 µM (active)
same,outcome,[1],inactive
same,outcome,[6],inactive
same,outcome,[7],inactive
same,outcome,[8],inactive
same,outcome,[9],inactive
same,AC50,[10],15.8 µM (active)
same,outcome,[11],inactive
same,outcome,[12],inactive
same,outcome,[13],inactive
same,AC50,[3],13.9 µM (active)
same,AC50,[4],87.7 µM (active)
same,AC50,[5],47 µM (active)
same,AC50,[14],0.0231 µM (active)
same,AC50,[15],0.0172 µM (active)
same,AC50,[16],0.0196 µM (active)
N#CCCOCCC#N,outcome,[1],inactive
CCCCCCCCCCCCC[N+](C)(C)Cc1ccccc1,outcome,[2],inactive
same,AC50,[1],31.7 µM (active)
same,AC50,[3],25.5 µM (active)
same,AC50,[4],9.42 µM (active)
same,outcome,[5],inactive
COCCOCCC[Si](C)(O[Si](C)(C)C)O[Si](C)(C)C,outcome,[1],inactive
CCCC(=O)OCC(COC(=O)CCC)OC(=O)CCC,outcome,[1],inactive
OCCCCl,outcome,[1],inactive
CO[Si](CCCOCC1CO1)(OC)OC (stereo unspecified),outcome,[1],inactive
same,outcome,[6],inactive
same,AC50,[7],86.5 µM (active)
same,outcome,[8],inactive
same,outcome,[9],inactive
same,outcome,[10],inactive
same,outcome,[11],inactive
same,outcome,[12],inactive
same,outcome,[13],inactive
CCc1cc(Cc2cc(CC)c(N)c(CC)c2)cc(CC)c1N,outcome,[1],inactive
same,outcome,[6],inactive
same,outcome,[7],inactive
same,outcome,[8],inactive
same,outcome,[9],inactive
same,AC50,[10],68 µM (active)
same,outcome,[11],inactive
same,outcome,[12],inactive
same,outcome,[13],inactive
Cc1cc(C)c(O)c(C(C)(C)C)c1,outcome,[1],inactive
CC(C)(C)c1cc(CCC(=O)OCC(COC(=O)CCc2cc(C(C)(C)C)c(O)c(C(C)(C)C)c2)(COC(=O)CCc2cc(C(C)(C)C)c(O)c(C(C)(C)C)c2)COC(=O)CCc2cc(C(C)(C)C)c(O)c(C(C)(C)C)c2)cc(C(C)(C)C)c1O,outcome,[1],inactive
CC(C)(C)C(=O)C1C(=O)c2ccccc2C1=O,outcome,[1],inactive
same,outcome,[6],inactive
same,outcome,[7],inactive
same,AC50,[8],62 µM (active)
same,outcome,[8],inactive
same,AC50,[9],42.7 µM (active) and 35.6 µM (active)
same,outcome,[10],inactive
same,AC50,[11],67.3 µM (active)
same,outcome,[11],inactive
same,outcome,[12],inactive
same,outcome,[13],inactive
CCCCCCCCCCCC(=O)Cl,outcome,[1],inactive
C=C(C)CCCC,outcome,[1],inactive
Brc1nc2ccccc2s1,outcome,[1],inactive
same,outcome,[6],inactive
same,outcome,[7],inactive
same,outcome,[8],inactive
same,outcome,[9],inactive
same,outcome,[10],inactive
same,outcome,[11],inactive
same,outcome,[12],inactive
same,outcome,[13],inactive
CCC(Cc1c(I)cc(I)c(N)c1I)C(=O)O (stereo unspecified),outcome,[1],inactive
same,outcome,[6],inactive
same,outcome,[7],inactive
same,outcome,[8],inactive
same,outcome,[9],inactive
same,AC50,[10],69.9 µM (active)
same,outcome,[10],inactive
same,outcome,[11],inactive
same,outcome,[12],inactive
same,outcome,[13],inactive
CN1CN(C)CN(C)C1,outcome,[1],inactive
O=C(Cl)c1ccc(Cl)cc1Cl,outcome,[1],inactive
